SMILES strings stand for the structures. Compounds without any hit were thinned out: in the full panel of roughly 83,000, 20% have a hit.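 The endpoint reported here, percent growth, reads 100 for growth as untreated, 0 for no net growth and -100 for all cells dead.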 Unmarked numbers belong to inactive results. Calls of active or inactive are those of the source. How the source made its calls: active means growth percent below 10; inactive means the rest.

Common to all, as to test: NCI-60 one-dose screen, 48 h (100 = growth as untreated, 0 = no growth, -100 = all killed)
Common to all, as to conditions: 10 µM unless noted

The test system of test [1] is NCI-H23 lung.
Test [2] deals with NCI-H226 lung.
The subject of test [3] is NCI-H322M lung.
Test [4] relates to HOP-62 NSCLC.
Test [5] concerns NCI-H460 lung.
In test [6] the test system is HOP-92 NSCLC.
Test [7] concerns NCI-H522 lung.
Test [8] concerns A549/ATCC NSCLC.
Test [9] deals with 786-0 renal.
Test [10] deals with COLO 205 colon.
The test system of test [11] is DU-145 prostate.
Test [12] has as its system K-562 leukemia.
The subject of test [13] is MALME-3M melanoma.
For test [14], the system named is MDA-MB-231 breast.
Test [15] has as its system RXF 393 renal.
Test [16] concerns SF-268 CNS.
Test [17] relates to SF-295 CNS.
Test [18] has as its system SF-539 CNS.
Test [19] deals with UACC-257 melanoma.
For test [20], the system named is M14 melanoma.

As for `CSc1ccc2c3c(n(CCCn4ccnc4)c(=O)c2c1)-c1ccccc1C3=O`, the growth in test [1] is 30.7%; in [2], 69.2%; in [3], 71.7%; in [4], 34.7%; in test [5], 11.5%; in test [6], 83.2%. The growth is 19.3% in test [7]; 47.9% in test [8]; 20.4% in [9]; 57.9% in test [10]; 28.5% in test [11]; 35.6% in test [12]. Also, the growth is 87.8% in [13]; 91.4% in [14]; 46.3% in test [15]; 31.7% in test [16]; 12.1% in test [17]; 4.89% (active) in [18]. Also, the growth is 71% in test [19] and 26.6% in [20].
Turning to `Nc1cc(C(=O)O)cc(-n2c(O)c(C=C3N=c4ccccc4=N3)sc2=S)c1`, the growth is 92.6% in test [1]; 85.4% in test [2]; 99.2% in test [3]; 100% in test [4]; 98% in test [5]; 81.6% in test [6]. In addition, the growth in [7] is 92.7%; in [8], 104%; in [9], 102%; in [10] it was 103%; in test [11], 111%; in test [12], 116%. Besides, the growth in [13] was 96.9%; in test [14], 89.4%; in test [15], 112%; in test [16], 97.6%; in [17], 101%; in [18], 97.3%. In addition, the growth in [19] was 102%; in [20], 97.9%.
For the molecule `CCn1cc(C(=O)N/N=C/c2ccccc2)c(=O)c2cc(F)c(N3CCNC(C)C3)c(F)c21` (stereo not given), the growth was 68.5% in [1]; 87.4% in test [2]; 52.4% in test [3]; 68.6% in [4]; -73% (active) in test [5]; 55.8% in test [6]. For the same molecule, the growth in [7] is -75.3% (active); in test [8], -83.9% (active); in test [9], -67.4% (active); in [10] it was -74.4% (active); in test [11] it was -87.9% (active); in test [12], -39.4% (active). The growth in [13] is -78% (active); in test [14], -70.4% (active); in [15], -61.3% (active); in test [16] it was 38.9%; in [17], 8.87% (active); in test [18], -86.9% (active). The results for the growth in [19] and in test [20] were 39.6% and -49.7% (active), respectively.
On to `C[C@@H]1CN(c2cnc(C(=O)Nc3cc(F)cc4cccnc34)cn2)C[C@H](C)N1`, for which the growth was 63% in [1]; 44.8% in test [2]; 93.1% in [3]; 83.8% in [4]; 88.9% in [5]; 46% in [6]. Further, the growth is 51.7% in [7]; 94.6% in [8]; 60.6% in test [9]; 13% in [10]; 84.1% in test [11]; 28.5% in [12]. In addition, the growth was 65.2% in test [13]; 37.7% in test [14]; 39.8% in test [15]; 88.1% in [16]; 101% in [17]; 94.7% in [18]. In addition, the growth is 41.4% in test [19] and 73.9% in [20].
Consider `Cc1ccc2c(c1)=C/C(=C\c1cc(-c3ccccc3)[nH]c1O)C(=O)N=2`, for which the growth in test [1] was 56.7%; in test [2], 69.5%; in test [3], 82.2%; in test [4], 52%; in test [5], 25.6%; in test [6], 58%. Moreover, the growth in test [7] is 27%; in test [8], 46.2%; in [9] it was 41.6%; in test [10], 33.1%; in test [11], 61.6%; in test [12], 13.7%. The growth is 54.5% in [13]; 50.6% in test [14]; 34.5% in test [15]; 47.4% in [16]; 32.8% in [17]; 8.94% (active) in test [18]. The growth in test [19] is 64.7%; in test [20] it was 17.8%.
`COc1ccc(N/N=C/c2cn(-c3ccc(C(=O)O)cc3)nc2-c2cc3ccccc3oc2=O)cc1`: the growth in [1] was 86.7%; in test [2], 75.3%; in [3], 85.2%; in test [4], 84%; in test [5] it was 47.4%; in [6] it was 86.6%. For the same molecule, the growth in [7] is 52.3%; in [8] it was 57.1%; in test [9], 59%; in [10], 84.3%; in test [11], 84.2%; in [12] it was 11.3%. Also, the growth in test [13] was 109%; in test [14] it was 77.9%; in test [15], 111%; in test [16] it was 68.5%; in test [17], 22.5%; in test [18], 50%. Also, the growth in [19] was 88.9%; in test [20] it was 42.3%.
In the case of `Nc1cc(Br)cc2c1[nH]c(=O)c1ccccc12`, the growth was 83.4% in test [1]; 91.9% in test [2]; 109% in test [3]; 102% in [4]; 93.4% in [5]; 77.6% in test [6]. Further, the growth in test [7] was 98.1%; in [8], 91.7%; in test [9], 101%; in test [10], 106%; in test [11] it was 106%; in test [12] it was 92.5%. The growth in test [13] is 124%; in test [14] it was 102%; in test [15], 103%; in [16] it was 106%; in test [17], 108%; in [18], 112%. The growth in test [19] was 94.7%; in [20], 114%.
As for `CN1CCN(c2ccc(NC3=CC(=O)c4ncncc4C3=O)cc2)CC1`, the growth in test [1] was -43.5% (active); in [2], -47.7% (active); in test [3] it was 10.8%; in [4], -87.5% (active); in test [5], -24.4% (active); in test [6] it was -61.7% (active). The growth was -56.7% (active) in [7]; -7.95% (active) in test [8]; -50.5% (active) in test [9]; -69.8% (active) in test [10]; -89.1% (active) in test [11]; -22.1% (active) in [12]. The growth is -98.4% (active) in test [13]; -15.1% (active) in [14]; -94.8% (active) in test [15]; -46.3% (active) in test [16]; -96.1% (active) in test [17]; -96.1% (active) in test [18]. For the same molecule, the growth in test [19] is -81.5% (active); in test [20], -81.8% (active).

These data come from PubChem BioAssay (NCI).
